# Experimental data from the supplement of paper PMC8728848.
# The sample as a whole holds a higher share of the strongest signals than the screen did.
# B1: Mnn9-2N3 (Aspergillus fumigatus) (protein)
# chain: MAVARRMRRTNPITLLLAAILAIGFFIFVLSPSTTSASPVKAGSASSSSTSQQRREDNAAENPLSPPTKPFFKSQPVRHDGQQAPPPVVQYNLNQLSSTSTSAANGERILILTPMARFVPEYWDNVVKLTYPHELISIGFIIPKNKEGNAALAALEAAIAKTQSGPIDKRFASISILRQDFEPPLQSQDEKERHKISNQKARRESMSRARNSLLFTTLGPATAWVLWLDADIVETPPTLIQDLTAHDHPVLVPNCYQRYYNSEKKKMDVRPYDYNSWIDSSTAQSMAAEMGPDEILLEGYAEMPTYRTLMAHLADTANPNPKKVIELDGVGGTALMVKAEVHRDGAMFPAFPFYHLVETEGFAKMAKRLGYSVYGLPDYFVSRNFFFFFFFFFFG
# Key:
# Experiment in all cases: glycan array binding signal (z-score within array); higher = stronger binding
# Settings in all cases: glycan notation: IUPAC condensed, linker removed
# [1] = target: Fuc(a1-2)Gal(b1-3)GalNAc(b1-3)Gal(a1-4)Gal(b1-4)Glc
# In short: (§1)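 Negative Z-scores can be read as non-binding. The Z-score is calculated within each array and then averaged across arrays of one protein sequence at different concentrations or buffers and across linkers. Arrays, 3228 in all, were curated from the Consortium for Functional Glycomics database and kept only where the protein sequence was available.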
# [2] = target: Fuc(a1-2)Gal(b1-4)GlcNAc(b1-2)Man
# In short: as §1
# [3] = target: Fuc(a1-2)Gal(b1-4)[Fuc(a1-3)]GlcNAc(b1-2)Man(a1-3)[Fuc(a1-2)Gal(b1-4)[Fuc(a1-3)]GlcNAc(b1-2)Man(a1-6)]Man(b1-4)GlcNAc(b1-4)[Fuc(a1-6)]GlcNAc
# In short: as §1
# [4] = target: Fuc(a1-2)Gal3S(b1-4)GlcNAc
# In short: as §1
# [5] = target: Fuc(a1-2)[Gal(a1-3)]Gal(b1-4)[Fuc(a1-3)]GlcNAc
# In short: as §1
# [6] = target: Fuc(a1-2)[GalNAc(a1-3)]Gal(b1-3)GlcNAc
# In short: as §1
# [7] = target: Fuc(a1-2)[GalNAc(a1-3)]Gal(b1-4)GlcNAc
# In short: as §1
# [8] = target: Fuc(a1-2)[GalNAc(a1-3)]Gal(b1-4)GlcNAc(b1-2)Man(a1-3)[Fuc(a1-2)[GalNAc(a1-3)]Gal(b1-4)GlcNAc(b1-2)Man(a1-6)]Man(b1-4)GlcNAc(b1-4)GlcNAc
# In short: as §1
# [9] = target: Fuc(a1-2)[GalNAc(a1-3)]Gal(b1-4)GlcNAc(b1-3)[Fuc(a1-2)[GalNAc(a1-3)]Gal(b1-4)GlcNAc(b1-6)]GalNAc
# In short: as §1
# [10] = target: Fuc(a1-2)[GalNAc(a1-3)]Gal(b1-4)GlcNAc(b1-6)GalNAc
# In short: as §1
# [11] = target: Fuc(a1-3)[Gal3S(b1-4)]GlcNAc6S
# In short: as §1
# Gal(a1-2)Gal = target: Gal(a1-2)Gal
# In short: as §1
# Gal(a1-3)Gal = target: Gal(a1-3)Gal
# In short: as §1
# [12] = target: Gal(a1-3)Gal(b1-3)GlcNAc(b1-3)GalNAc
# In short: as §1
# [13] = target: Gal(a1-3)Gal(b1-4)[Fuc(a1-3)]GlcNAc(b1-2)Man(a1-3)[Gal(a1-3)Gal(b1-4)[Fuc(a1-3)]GlcNAc(b1-2)Man(a1-6)]Man(b1-4)GlcNAc(b1-4)GlcNAc
# In short: as §1
# Gal(a1-4)GlcNAc = target: Gal(a1-4)GlcNAc
# In short: as §1
# [14] = target: Gal(b1-3)GlcNAc(b1-6)[Gal(b1-3)]GalNAc
# In short: as §1
# [15] = target: Gal(b1-3)[Fuc(a1-4)]GlcNAc(b1-2)Man(a1-3)[Gal(b1-3)[Fuc(a1-4)]GlcNAc(b1-2)Man(a1-6)]Man(b1-4)GlcNAc(b1-4)[Fuc(a1-6)]GlcNAc
# In short: as §1
# [16] = target: Gal(b1-4)GlcNAc(b1-3)Gal(b1-4)GlcNAc
# In short: as §1
# [17] = target: Gal(b1-4)GlcNAc(b1-3)Gal(b1-4)GlcNAc(b1-2)Man(a1-3)[Gal(b1-4)GlcNAc(b1-3)Gal(b1-4)GlcNAc(b1-2)Man(a1-6)]Man(b1-4)GlcNAc(b1-4)GlcNAc
# In short: as §1
# Gal3S(b1-4)Glc = target: Gal3S(b1-4)Glc
# In short: as §1
# Gal3S(b1-4)Glc6S = target: Gal3S(b1-4)Glc6S
# In short: as §1
# Gal6P(b1-4)GlcNAc = target: Gal6P(b1-4)GlcNAc
# In short: as §1
# Gal6S(b1-3)GlcNAc6S = target: Gal6S(b1-3)GlcNAc6S
# In short: as §1
# GalNAc(b1-4)GlcNAc = target: GalNAc(b1-4)GlcNAc
# In short: as §1
# GalNAc(b1-6)GalNAc = target: GalNAc(b1-6)GalNAc
# In short: as §1
# [18] = target: GalNAc3S(b1-4)[Fuc(a1-3)]GlcNAc
# In short: as §1
# GalNAc6S(b1-4)GlcNAc = target: GalNAc6S(b1-4)GlcNAc
# In short: as §1
# GlcA(b1-3)Gal = target: GlcA(b1-3)Gal
# In short: as §1
# [19] = target: GlcNAc(b1-2)[GlcNAc(b1-4)]Man(a1-3)[GlcNAc(b1-4)][GlcNAc(b1-2)[GlcNAc(b1-6)]Man(a1-6)]Man(b1-4)GlcNAc(b1-4)GlcNAc
# In short: as §1
binder,measurement,setting,value
B1,glycan array binding signal (z-score),[1],-0.365
same,glycan array binding signal (z-score),[2],-1.25
same,glycan array binding signal (z-score),[3],3.21
same,glycan array binding signal (z-score),[4],1.83
same,glycan array binding signal (z-score),[5],-0.761
same,glycan array binding signal (z-score),[6],-1.58
same,glycan array binding signal (z-score),[7],0.402
same,glycan array binding signal (z-score),[8],0.31
same,glycan array binding signal (z-score),[9],-0.67
same,glycan array binding signal (z-score),[10],2.39
same,glycan array binding signal (z-score),[11],3.29
same,glycan array binding signal (z-score),Gal(a1-2)Gal,3.25
same,glycan array binding signal (z-score),Gal(a1-3)Gal,-0.434
same,glycan array binding signal (z-score),[12],-0.015
same,glycan array binding signal (z-score),[13],2.41
same,glycan array binding signal (z-score),Gal(a1-4)GlcNAc,2.75
same,glycan array binding signal (z-score),[14],-0.321
same,glycan array binding signal (z-score),[15],-0.841
same,glycan array binding signal (z-score),[16],-0.099
same,glycan array binding signal (z-score),[17],3.03
same,glycan array binding signal (z-score),Gal3S(b1-4)Glc,3.44
same,glycan array binding signal (z-score),Gal3S(b1-4)Glc6S,1.42
same,glycan array binding signal (z-score),Gal6P(b1-4)GlcNAc,2.57
same,glycan array binding signal (z-score),Gal6S(b1-3)GlcNAc6S,2.52
same,glycan array binding signal (z-score),GalNAc(b1-4)GlcNAc,-0.366
same,glycan array binding signal (z-score),GalNAc(b1-6)GalNAc,-0.275
same,glycan array binding signal (z-score),[18],-0.385
same,glycan array binding signal (z-score),GalNAc6S(b1-4)GlcNAc,-0.802
same,glycan array binding signal (z-score),GlcA(b1-3)Gal,0.326
same,glycan array binding signal (z-score),[19],-0.559
